“And” between values parts separate entries of the source, which are not always exact repeats. Equal entries are not always repeated. Records with an inconclusive call do not appear. The source made the active and inactive calls. Unless noted, no rule for the calls is given here.
Columns and labels:
[1] = protection against mutant huntingtin cytotoxicity, PC12 cells, LDH release (AID 1610); details: PC12 mutant huntingtin toxicity, final LDH at 4 uM, stronger effect = lower value
[2] = circadian clock period modulators, cell-based, LOPAC library, luminescence reporter (AID 2774); details: circadian reporter cells, at 7 µM, actives lie on both sides;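 also: values are relative to mean of DMSO wells on each plate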
[3] = hESC survival regulators, cell-based (AID 493140); details: human embryonic stem cell survival screen; stronger effect = higher value;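 also: cells exposed to compounds for four days before counting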
[4] = inhibitors of Cryptococcus chitosan production, flow cytometry, Cibacron Brilliant Red staining (AID 1347148); details: Cryptococcus neoformans chitosan, stronger effect = lower value; at 10 µM unless noted;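 also: compound exposure lasted three days at 37 degrees C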
[5] = UWB1.289 ovarian carcinoma cell growth inhibition, synergistic combos for chromothripsis tumors, BGB or cisplatin combos (AID 1671456; in the data active = inhibition above about 80%;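 also: cells exposed to compound for four days; 0% = vehicle DMSO and 100% = killing by high DMSO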); details: UWB1.289 ovarian carcinoma cells, stronger effect = higher value
[6] = LFS_MB_2R medulloblastoma cell growth inhibition, synergistic combos for chromothripsis tumors, cisplatin combos (AID 1671457; in the data active = inhibition above about 80%;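 also: cells exposed to compound for four days before readout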); details: LFS_MB_2R medulloblastoma cells, stronger effect = higher value
[7] = UWB1.289_BRCA1 ovarian cancer growth, cell-based, BGB or cisplatin combinations (AID 1671459; in the data active = inhibition above about 80%); details: UWB1.289 BRCA1 ovarian carcinoma, drug combinations, stronger effect = higher value
[8] = human astrocyte viability loss, single and combined drugs, cytotoxicity control for chromothriptic childhood tumor combination screen, cell-based, BGB or cisplatin IC20 combos (AID 1671460; in the data active = inhibition above about 80%;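 also: cells exposed to compounds for 96 hours before viability readout; 0% = vehicle and 100% = killing control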); details: Human astrocytes, drug combinations, stronger effect = higher value
[9] = kinase inhibitors against Plasmodium liver-stage infection, cell-based, known kinase inhibitor set, luminescence, hepatoma host viability (AID 624392); details: Plasmodium liver stage in hepatoma cells, luciferase luminescence, concentration not given here; liver cell % of control: measured here: host liver cell viability; parasite % of control: stronger effect = lower value;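 also: infected cells incubated roughly two days before readout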
[10] = molecular target: ATP-dependent translocase ABCB1 (Homo sapiens) (UniProt P08183); assay: MDR1 (ABCB1) efflux transporter inhibition, cell-based (AID 377; in the data active = fluorescence slope change above about 50%); details: MDR1-expressing cells, fluorescent substrate accumulation slope; stronger effect = higher value; concentration not given here
[11] = measured here: inhibition with BGB combination, at 0.05 µM
[12] = measured here: inhibition with cisplatin combination, at 0.05 µM
[13] = measured here: combination with cisplatin, at 0.5 µM
[14] = measured here: combination with cisplatin, at 5 µM
[15] = BGB combination, concentration series, at 5 µM
[16] = cisplatin combination, concentration series, at 5 µM
[17] = measured here: combo with BGB IC20, at 0.5 µM
[18] = measured here: combo with cisplatin IC20, at 0.5 µM

ATP-dependent translocase ABCB1 (Homo sapiens), sequence (P08183 whole entry, looked up): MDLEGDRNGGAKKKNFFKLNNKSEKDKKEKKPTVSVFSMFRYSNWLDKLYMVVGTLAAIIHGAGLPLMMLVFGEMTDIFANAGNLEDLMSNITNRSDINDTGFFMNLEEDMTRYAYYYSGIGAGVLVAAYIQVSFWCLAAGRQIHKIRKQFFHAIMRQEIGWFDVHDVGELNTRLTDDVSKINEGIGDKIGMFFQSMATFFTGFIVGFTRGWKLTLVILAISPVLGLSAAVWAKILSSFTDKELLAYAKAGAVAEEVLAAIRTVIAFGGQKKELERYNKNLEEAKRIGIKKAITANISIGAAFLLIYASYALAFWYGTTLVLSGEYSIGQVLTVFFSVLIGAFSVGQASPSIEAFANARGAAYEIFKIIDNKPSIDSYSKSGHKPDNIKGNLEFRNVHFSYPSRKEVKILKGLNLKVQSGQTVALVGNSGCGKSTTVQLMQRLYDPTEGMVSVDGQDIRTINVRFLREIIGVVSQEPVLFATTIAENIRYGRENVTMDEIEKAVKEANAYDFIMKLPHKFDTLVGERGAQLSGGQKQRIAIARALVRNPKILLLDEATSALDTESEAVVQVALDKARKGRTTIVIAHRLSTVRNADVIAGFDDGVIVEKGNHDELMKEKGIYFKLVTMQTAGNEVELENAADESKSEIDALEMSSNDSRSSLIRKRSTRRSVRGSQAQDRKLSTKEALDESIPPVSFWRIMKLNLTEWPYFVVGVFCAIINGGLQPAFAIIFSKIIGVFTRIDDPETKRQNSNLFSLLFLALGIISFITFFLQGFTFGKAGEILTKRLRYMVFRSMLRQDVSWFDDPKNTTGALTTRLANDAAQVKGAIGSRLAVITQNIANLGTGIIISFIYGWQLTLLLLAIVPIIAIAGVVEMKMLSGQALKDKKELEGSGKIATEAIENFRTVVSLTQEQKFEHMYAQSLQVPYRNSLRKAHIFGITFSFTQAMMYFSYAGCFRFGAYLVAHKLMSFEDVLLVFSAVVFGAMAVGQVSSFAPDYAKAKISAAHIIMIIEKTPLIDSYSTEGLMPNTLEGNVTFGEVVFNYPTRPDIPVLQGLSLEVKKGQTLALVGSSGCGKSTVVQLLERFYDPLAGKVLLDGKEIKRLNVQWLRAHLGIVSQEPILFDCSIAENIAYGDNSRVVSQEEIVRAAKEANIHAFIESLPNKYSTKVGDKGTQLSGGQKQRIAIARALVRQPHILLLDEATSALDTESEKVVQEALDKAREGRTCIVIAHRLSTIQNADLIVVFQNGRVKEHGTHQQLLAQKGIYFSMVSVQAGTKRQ

## CC(=O)OCC(=O)[C@@]1(O)[C@H](C)CC2C3CCC4=CC(=O)C=C[C@]4(C)[C@@]3(F)[C@@H](O)C[C@@]21C (stereo partly drawn)
[1]
  normalised LDH release: 0.545

## O=C1Nc2ccc(I)cc2/C1=C/c1cc(Br)c(O)c(Br)c1
[2]
  period change: -0.055 h (inactive)
[3]
  survival: 109 (inactive)
[4]
  fold fluorescence: 4.68 [at 96 µM] (inactive)

## O=c1cc(-c2cccc3c2Sc2ccccc2S3)oc(N2CCOCC2)c1
[5]; at 0.5 µM
  inhibition: -9.95% (inactive)
[5]; [11]
  inhibition: -28.4%
[5]; [12]
  inhibition: -10.7%
[6]; at 0.5 µM
  inhibition: -22.3% (inactive)
[6]; [13]
  inhibition: -27.3%
[6]; [14]
  inhibition: -42.7%
[7]; [15]
  inhibition: -14.2%
[7]; at 0.5 µM
  inhibition: -17.9% (inactive)
[7]; [16]
  inhibition: -3.21%
[8]; at 0.5 µM
  inhibition: -40.3% (inactive)
[8]; [17]
  inhibition: -56.7%
[8]; [18]
  inhibition: -32.4%

## O=C(O)C1CCCN(CCC=C(c2ccccc2)c2ccccc2)C1 (stereo not drawn)
[2]
  period change: 0.005 h (inactive)

## CCC(C)N(C)C(=O)c1cc2ccccc2c(-c2ccccc2Cl)n1 (stereo not drawn)
[2]
  period change: 0.03 h (inactive)

## CCc1c2c(nc3ccc(O)cc13)-c1cc3c(c(=O)n1C2)COC(=O)[C@]3(O)CC
[5]; at 0.5 µM
  inhibition: 74.5% (inactive)
[5]; [11]
  inhibition: 31%
[5]; [12]
  inhibition: 49.3%
[6]; at 0.5 µM
  inhibition: 13.2% (inactive)
[6]; [13]
  inhibition: 48.9%
[6]; [14]
  inhibition: 61.9%
[7]; [15]
  inhibition: 102%
[7]; at 0.5 µM
  inhibition: 81.6% (active)
[7]; [16]
  inhibition: 105%
[8]; at 0.5 µM
  inhibition: 90.1% (active)
[8]; [17]
  inhibition: 94.5%
[8]; [18]
  inhibition: 87%

## O=C(O)c1ccc(-c2c[nH]c3ncc(-c4ccccc4)cc23)cc1C1CCCC1
[9]
  liver cell % of control: 92%
  parasite % of control: 0.113% (active)

## COc1cccc(-c2cc(=O)c3ccccc3o2)c1N
[2]
  period change: -0.07 h (inactive)
[3]
  survival: 106 (inactive)
[4]
  fold fluorescence: 6.5 [at 187.1 µM] (inactive)

## CS(=O)c1ccc(-c2nc(-c3ccc(F)cc3)c(-c3ccncc3)[nH]2)cc1 (stereo not drawn)
[9]
  liver cell % of control: 87.6% and 90.6% and 97.1%
  parasite % of control: 20.8% (inactive) and 18.7% (inactive) and 25.5% (inactive)

## O=C1NC(=O)C(c2ccccc2[N+](=O)[O-])=C1Nc1ccc(O)c(Cl)c1
[2]
  period change: 0.15 h (inactive)
[4]
  fold fluorescence: 5.23 [at 139 µM] (inactive)

## NC(=O)c1ccc2[nH]ccc2c1
[9]
  liver cell % of control: 92.5% and 90.8% and 97.8%
  parasite % of control: 221% (inactive) and 164% (inactive) and 74.7% (inactive)

## O=c1[nH]c(-c2ccc(C(F)(F)F)cc2)nc2c1CSCC2
[5]; at 0.5 µM
  inhibition: -2.17% (inactive)
[5]; [11]
  inhibition: -13.9%
[5]; [12]
  inhibition: -26.3%
[6]; at 0.5 µM
  inhibition: -7.37% (inactive)
[6]; [13]
  inhibition: -7.07%
[6]; [14]
  inhibition: -6.53%
[7]; [15]
  inhibition: -5.61%
[7]; at 0.5 µM
  inhibition: 0.36% (inactive)
[7]; [16]
  inhibition: 7.32%
[8]; at 0.5 µM
  inhibition: -1.27% (inactive)
[8]; [17]
  inhibition: 0.645%
[8]; [18]
  inhibition: -5.26%

## CCOC(=O)C1=C(C)NC(=S)NC1c1cccc(O)c1 (stereo not drawn)
[2]
  period change: 0.16 h (inactive)

## CCOC(=O)C1=C(N)Oc2ccc(Br)cc2C1C(C#N)C(=O)OCC (stereo not drawn)
[4]
  fold fluorescence: 6.68 [at 122.2 µM] (inactive)

## CCCCC[C@H](O)/C=C/[C@H]1[C@H](O)CC(=O)[C@@H]1C/C=C\CCCC(=O)O
[10]
  fluorescence slope change: 51% (active)
[3]
  survival: 66.5 (inactive)

## O=c1ncccn1[C@@H]1O[C@H](CO)[C@@H](O)[C@H]1O
[5]; at 0.5 µM
  inhibition: -19.3% (inactive)
[5]; [11]
  inhibition: 1.76%
[5]; [12]
  inhibition: -40%
[6]; at 0.5 µM
  inhibition: -6.18% (inactive)
[6]; [13]
  inhibition: -23.5%
[6]; [14]
  inhibition: -12.7%
[7]; [15]
  inhibition: -30%
[7]; at 0.5 µM
  inhibition: -19.1% (inactive)
[7]; [16]
  inhibition: -22.8%
[8]; at 0.5 µM
  inhibition: -3.28% (inactive)
[8]; [17]
  inhibition: -9.39%
[8]; [18]
  inhibition: 1.77%

## Oc1ccc(-c2nc(-c3ccc(F)cc3)c(-c3ccncc3)[nH]2)cc1
[2]
  period change: 1.07 h (active)
[3]
  survival: 94 (inactive)
[9]
  liver cell % of control: 85.2% and 83.2% and 90.8%
  parasite % of control: 14.8% (inactive) and 19.2% (inactive) and 29.9% (inactive)
[4]
  fold fluorescence: 8.11 [at 150.9 µM] (inactive)

## Clc1ccc(-c2nc3sccn3c2/C=N/OCc2ccc(Cl)c(Cl)c2)cc1
[4]
  fold fluorescence: 3.64 [at 114.5 µM] (inactive)

## CCCC[C@@H](C=O)NC(=O)[C@H](CC(C)C)NC(=O)OCc1ccccc1
[4]
  fold fluorescence: 5.15 [at 137.9 µM] (inactive)

## CC(C)N(CCC(=O)c1ccc2ccccc2c1)Cc1ccccc1
[2]
  period change: 0 h (inactive)

## O=S(=O)(NCCNC/C=C/c1ccc(Br)cc1)c1cccc2cnccc12
[2]
  period change: -0.05 h (inactive)
[3]
  survival: 202 (active)
[4]
  fold fluorescence: 7.62 [at 112 µM] (inactive)

## O=Nc1c(-c2c(O)[nH]c3ccccc23)[nH]c2ccccc12
[2]
  period change: -0.845 h (active)
[3]
  survival: 71.6 (inactive)
[4]
  fold fluorescence: 9.39 [at 180.3 µM] (inactive)

## Cc1ccc(S(=O)(=O)/C=C/C#N)cc1
[3]
  survival: 9.17 (inactive)
[4]
  fold fluorescence: 8.49 [at 241.3 µM] (inactive)

## Cc1cccc(C#Cc2ccccc2)n1
[2]
  period change: 0.065 h (inactive)

## N#CC(=C(/N)Sc1ccccc1N)/C(C#N)=C(\N)Sc1ccccc1N
[3]
  survival: 104 (inactive)
[4]
  fold fluorescence: 5.14 [at 131.4 µM] (inactive)
